Only some compounds are listed: those with a hit (about 1.7% of all), similar ones and a draw of the others.
Rin1 Abl inh = inhibitors of human Rin1-Abl protein interaction; P00519+Q13671; TR-FRET Rin1/Abl binding, biochemical; inhibition, % at 7.35 µM; actives 0.4% (n = 360,000); AID 588664; in the data active means inhibition above about 5%, passing the limit was not always enough
LYPLA1 counter = LYPLA1 (human) inhibition in PME1 counter-screen; O75608; recombinant LYPLA1, FP-Rh probe fluorescence polarization; inhibition, % at 5.9 µM; actives 0.16% (n = 320,000); AID 2174;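 active means inhibition above the mean of all tested compounds plus 3 SD, set per campaign, cut at about 14% in these data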;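 further: inhibitors block serine hydrolase probe labeling of LYPLA1 so polarization falls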
PREPL inhibitor = inhibitors of human prolyl oligopeptidase-like enzyme PREPL. Q4J6C6. recombinant PREPL, fluorescence polarization activity-based probe. inhibition, % at 5.96 µM. actives 0.68% (n = 320,000); in the data active means inhibition above about 43%
LYPLA2 counter = blocks human lysophospholipase 2, a PME1 counter-screen; recombinant LYPLA2, FP-Rh probe fluorescence polarization; O95372; inhibition, % at 5.9 µM; actives 0.38% (n = 320,000); AID 2177;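 active means inhibition above the screen-wide mean plus 3 SD, limit set per campaign, cut at about 26% in these data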
p97 inhibitor = human p97 ATPase inhibition; AID 1481; P55072; recombinant p97 ATPase, Kinase-Glo ATP luminescence, 3 h; actives 0.42% (n = 220,000); inhibition, % at 8 µM; in the data active means inhibition above about 15%
Hck Nef HTS = human Hck-Nef kinase inhibition; P08631; Recombinant Hck-YEEI plus Nef, Z-Lyte FRET kinase assay; inhibition, % at 20 µM; actives 0.68% (n = 220,000); AID 463187;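 active means Hck-Nef kinase inhibition above about 50%, limit read from the data; inactive means inhibition below that limit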
Target sequence (P08631 whole entry, looked up): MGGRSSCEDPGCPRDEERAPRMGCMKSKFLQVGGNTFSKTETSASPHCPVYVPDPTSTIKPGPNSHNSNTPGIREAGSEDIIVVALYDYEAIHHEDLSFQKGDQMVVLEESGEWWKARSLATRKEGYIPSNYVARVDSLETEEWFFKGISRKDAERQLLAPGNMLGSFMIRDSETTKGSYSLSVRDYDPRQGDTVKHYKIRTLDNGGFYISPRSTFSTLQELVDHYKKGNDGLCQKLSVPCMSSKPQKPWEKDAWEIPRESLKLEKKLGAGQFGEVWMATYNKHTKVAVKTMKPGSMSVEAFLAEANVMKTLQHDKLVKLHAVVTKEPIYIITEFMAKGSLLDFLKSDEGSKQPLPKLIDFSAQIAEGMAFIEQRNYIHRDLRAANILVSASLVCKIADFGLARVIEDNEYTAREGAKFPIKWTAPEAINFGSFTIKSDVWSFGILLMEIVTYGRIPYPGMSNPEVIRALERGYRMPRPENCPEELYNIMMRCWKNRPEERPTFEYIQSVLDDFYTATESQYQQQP
Rin1-Abl confirm = confirmation of inhibitors of human Rin1-Abl interaction. shares compounds with Rin1 Abl inh. actives 49% (n = 1,300). TR-FRET Rin1-Abl binding, purified proteins. inhibition, % at 7.35 µM
GFP quencher = counter-screen for Rin1-Abl inhibitors: GFP fluorescence quenchers; shares compounds with Rin1 Abl inh; actives 8.5% (n = 1,300); inhibition, % at 6.75 µM; AID 602125; inhibitors/quenchers counterscreen;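 further: ABL1-eGFP fusion protein alone without its partner RIN1-SBP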
GFP quench dose = counter-screen for Rin1-Abl inhibitors: GFP quenchers, dose response | shares compounds with Rin1 Abl inh | GFP fluorescence interference/quenching counterscreen | IC50, µM | 230 tested, under 10 active; call rule not given here;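 further: ABL1-eGFP fusion protein alone without its RIN1 binding partner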
A number is an active result; n = inactive; x = no result shown. Unless noted, no stated cut-off is given here; in the data, active means inhibition above about 6.5%; inactive means the rest.

SMILES	Rin1 Abl inh	LYPLA1 counter	PREPL inhibitor	LYPLA2 counter	p97 inhibitor	Hck Nef HTS	Rin1-Abl confirm	GFP quencher	others
COCCNC(=O)/C(C#N)=C1\N=C(NC(=O)c2cccs2)c2ccccc21	n	n	n	n	x	x	x	x
Cc1ccccc1OCCNCC(C)O (stereo not given)	9.0	n	n	n	n	n	n	n
CC1CCN(C(=O)c2[nH]cnc2C(=O)NC2CCN(C(=O)OC(C)(C)C)CC2)CC1	10	n	n	n	x	x	n	n
O=c1c(OC2OC(CO)C(O)C(O)C2O)c(-c2ccc(O)c(O)c2)oc2cc(O)cc(O)c12 (stereo not given)	16	n	n	n	n	n	15	n
CCOC(=O)CN1C(=O)S/C(=C\c2ccc(-c3cccc(C(=O)O)c3C)o2)C1=O	n	n	n	n	x	x	x	x
COC(=O)c1ccc(Cn2c(C)c(C(=O)NCc3ccc(Cl)c(Cl)c3)sc2=O)o1	n	x	x	x	x	x	x	x
CC(=O)C(C(C)=O)C1(O)C(=O)c2ccccc2C1=O	23	n	n	n	n	n	19	n	GFP quench dose=n
CCN(CC)c1ccc(C(=C2C=CC(=[N+](CC)CC)C=C2)c2ccc(N(CC)CC)cc2)cc1	19	x	x	x	x	x	17	52
COc1ccc(NC2CCCN(C(=O)c3ccc(C)c(N4CCNC4=O)c3)C2)cc1 (stereo not given)	n	n	n	n	x	x	x	x
COc1cccc(N=C2SC(C(=O)Nc3ccc(F)cc3)CC(=O)N2C)c1 (stereo not given)	10	n	n	n	n	n	n	n
Clc1ccc(-n2nnnc2CN2CCOCC2)cc1	n	n	n	n	n	n	x	x
CCC(C(=O)NC1CCCC1)N(C(=O)Cn1nnc(-c2ccc(C)o2)n1)c1cccc(OC)c1 (stereo not given)	n	n	n	n	x	x	x	x
CCN(c1ccccc1)S(=O)(=O)c1cccc(C(=O)NCC(c2cccs2)N2CCOCC2)c1 (stereo not given)	n	n	n	n	x	x	x	x
C=CCn1c(SCCOc2ccccc2)nnc1C(C)NC(=O)c1ccccc1 (stereo not given)	n	n	n	n	n	n	x	x
C=CCn1c(SCC(=O)N2CCOCC2)nnc1C(C)NC(=O)c1ccccc1 (stereo not given)	7.2	n	n	n	x	x	n	n
CCn1c(SCC(=O)Nc2nccs2)nnc1-c1ccc(C)cc1	n	n	n	n	n	n	x	x
Cc1cccc2cc(C(c3nnnn3C(C)(C)C)N(Cc3ccco3)CC3CCCO3)c(=O)[nH]c12 (stereo not given)	5.8	n	n	n	n	n	9.1	n
Cc1cccc(N2CCN(C(=O)CSc3nc4ccccc4nc3N3CC(C)OC(C)C3)CC2)c1C (stereo not given)	n	n	n	n	x	x	x	x
O=C(NCc1n[nH]c(=S)n1-c1cccc(Cl)c1)c1ccc(S(=O)(=O)N2CCCC2)cc1	n	n	n	n	n	n	x	x
Cc1ccc2c(c1)c(=O)c1c3n2CCN(C(=O)CCl)C3CC1 (stereo not given)	9.4	n	n	n	n	n	n	n
CCOc1ccc2c(c1)OC(c1ccc(OC)cc1)(C(F)(F)F)NC2=O (stereo not given)	7.1	n	n	n	n	n	n	n
CCc1nnc(NC(=O)c2ccc(OCc3c(C)noc3C)c(OC)c2)s1	n	n	n	n	n	n	x	x
C#CCOCCOCCOCCNc1nc(N2CCN(C(=O)CCCCCCCCCCNC(=O)Cn3cc(C[C@@H](C)O)nn3)CC2)nc(N2CCN(C(=O)CCCCCCCCCCNC(=O)[C@@H](CCSC)n3cc(CCO)nn3)CC2)n1	17	n	n	n	x	x	16	n
Cc1ccccc1-c1n[nH]nc1C1=CC(=O)CC(C)(C)C1	n	x	x	x	x	x	x	x
CC(NC(=O)c1ccc(F)cc1F)C1CC2CCC1C2 (stereo not given)	8.1	n	n	n	x	x	n	n
SMILES	Rin1 Abl inh	LYPLA1 counter	PREPL inhibitor	LYPLA2 counter	p97 inhibitor	Hck Nef HTS	Rin1-Abl confirm	GFP quencher	others
O=C(Nc1cccc(Cl)c1)Nc1cccc(C(=O)O)c1	5.9	n	n	n	n	n	n	n
CCCCn1c(N)c(N(CCC(C)C)C(=O)C2CCN(C(=O)c3ccccc3C)CC2)c(=O)[nH]c1=O	8.4	n	n	n	x	x	n	n
CCN1C[C@@H]2[C@@H]3C(=O)N(Cc4ccccc4)C(=O)[C@@H]3[C@](C)(C1=O)N2C(=O)c1ccc(F)cc1	n	x	x	x	x	x	x	x
N#CC12CCCCC1CC1CCCCC1(C#N)N2Cc1cccnc1 (stereo not given)	53	n	n	n	n	n	92	n	GFP quench dose=n
COc1ccc(CCCc2nnc(SCC(=O)Nc3nccs3)n2C)cc1C	8.4	n	n	n	n	n	n	n
O=C(COC(=O)CNC(=O)c1ccco1)NCCN1C(=O)CSC1=O	5.0	n	n	n	n	n	n	n
CCOC(=O)CCCCC(=O)c1[nH]c(=O)[nH]c1CSc1nc(C)cc(C)n1	68	n	n	n	n	n	71	n	GFP quench dose=n
Cc1ccc(OCCNC(=O)Cn2cnc3c(=O)n(C)c(=O)n(C)c32)cc1C	10.5	n	n	n	n	n	n	n
O=C1CCC([N+](=O)[O-])C(c2ccc(Br)cc2)N1 (stereo not given)	10.6	n	n	n	n	n	8.1	n
CCOc1ccc2nc(N(CCN(C)C)C(=O)c3cc4ccccc4cc3OC)sc2c1	17	n	n	n	x	x	17	n	GFP quench dose=n
Cc1cc(C)c(S(=O)(=O)N2CCN(C(=O)c3ccccc3OCc3c(C)noc3C)CC2)c(C)c1	n	x	x	x	x	x	x	x
C#CCOCCOCCOCCNc1nc(N2CCN(C(=O)CCCCCCCCCCNC(=O)Cn3cc(CCCCCN)nn3)CC2)nc(N2CCN(C(=O)CCCCCCCCCCNC(=O)Cn3cc(C[C@@H](C)O)nn3)CC2)n1	19	n	n	n	x	x	12	n
CCOC(=O)c1[nH]c(=O)[nH]c1CSCCO	8.1	n	n	n	n	n	12	n
COC(=O)[C@]1(C)N[C@H](CN(C)S(=O)(=O)c2ccc(OC(F)(F)F)cc2)[C@@H]2C(=O)N(Cc3ccccc3)C(=O)[C@@H]21	n	x	n	x	x	x	x	x
Cc1cccc(N(Cc2ccccc2)C(=O)Cc2ccc(S(=O)(=O)N3CCOCC3)s2)c1	14	n	n	n	x	x	26	n	GFP quench dose=n
N#CC(C#N)=C1CCCc2sccc21	n	x	x	x	x	x	x	x
Cc1sc2ncnc(N/N=C/c3ccc(O)cc3)c2c1C	n	n	n	n	n	n	x	x
C#CCOc1ccc(/C=C2/C(=O)N(c3cccc(C(=O)O)c3)N=C2C)cc1OC	16.0	n	n	n	x	x	n	n
O=C(Cc1ccccc1)NCC(=O)N1CCN(c2ccccc2F)CC1	n	n	n	n	x	x	x	x
CCCS(=O)(=O)NC(=O)C1(C)CCCN(C(=O)c2ccc(F)c(Cl)c2)C1 (stereo not given)	17.4	x	x	x	x	x	n	n
CCN(CC)S(=O)(=O)c1ccc(OC)c(NC(=O)C2CC(=O)N(c3ccc4c(c3)OCCO4)C2)c1 (stereo not given)	n	n	n	n	x	x	x	x
COc1ccc(NC(=O)CCOc2ccccc2F)cc1S(=O)(=O)N1CCCCC1	n	x	n	x	x	x	x	x
CNCc1ccccc1Sc1ccc(O)c(O)c1	12	n	n	n	n	n	6.4	n
O=S(=O)(Cc1ccccc1)N1CCN(c2ncccn2)CC1	7.2	n	n	n	x	x	n	n
COc1ccc(CNC(=O)c2cccc3c(-c4cnn(C)c4)coc23)cc1OC	12	x	x	x	x	x	n	n

Screening results (PubChem)
